Compound activity: PubChem, National Center for Advancing Translational Sciences (NCATS)
Only some compounds are listed: those with a hit (about 17% of all), similar ones and a draw of the others.
TGFb inhibitor: inhibitors of TGF-b signaling; 410,000 compounds, 1.2% hits; Potency, µM (highest dose often 46.1 µM), for inactives: at the highest dose activity, negative = inhibition, actives largely listed as inhibitors; HepG2 CAGA-GFP TGF-b/SMAD3 reporter, GFP fluorescence, 18 h; TGF-beta stimulated, 500 pg/mL final; further: on the % scale 0 is the no-effect control and ±100 the full control effect; nearly all actives have a fitted effect of over 65% in size
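HEPG2 CAGA-GFP, 1000 cells/well; 2 h settle, 37 C; cpd via pin tool; TGF-b 500 pg/mL final; 18 h, 37 C; GFP imaging ex488/em500-530; %Activity normalised to -TGF-b and +DMSO controls; CRC fit, curve class.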
DT40 TDP1 no CPT: qHTS for Inhibitors of human tyrosyl-DNA phosphodiesterase 1 (TDP1): qHTS in cells in absence of CPT; 420,000 compounds, 15% hits; AID 686978, 2013; Potency, µM (series often up to 46.2 µM), for inactives: at the top dose activity change, negative = growth inhibition, actives largely listed as inhibitors; DT40 Tdp1-/- hTDP1 cells, no CPT, ATP luminescence, 48 h; further: on the % scale 0 is the no-effect control and ±100 the full control effect; nearly all actives have a fitted effect of over 55% in size
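Chicken DT40 Tdp1-/- cells stably complemented with human TDP1 were seeded at 400 cells/well with DMSO in place of 20 nM camptothecin. After compound pinning, cells grew at least 48 hr at 37 °C; viability read by CellTiter-Glo luminescence.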
HT1080-NT tox: kills 2HG-producing HT-1080-NT fibrosarcoma cells. HT-1080-NT fibrosarcoma viability, CellTiter-Glo ATP luminescence, 48 h. Potency, µM (series often up to 46.1 µM), without a hit: top-dose activity, negative = less viability, actives largely listed as cytotoxic. 360,000 compounds, 1.6% hits;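 further: NT is the 2HG producing partner of a matched IDH1 knockdown line; 0% = DMSO-treated cells and -100% = media-only wells without cells; nearly all actives have a fitted effect of over 55% in size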
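A 48-hour cytotoxicity screen used HT-1080-NT cells plated 2 hours before compound delivery. ATP-based CellTiter-Glo luminescence measured viability, normalized to DMSO and no-cell controls.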
HT1080 IDH1KD tx: kills HT-1080 cells with IDH1 knockdown; HT-1080 IDH1 knockdown viability, ATP luminescence, 48 h; Potency, µM (titrated, usually from 46.1 µM), for inactives: at the top dose activity, negative = toxicity, most hits filed as cytotoxic; 360,000 compounds, 2% hits; AID 686971;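 further: 0% = DMSO wells and -100% = cell-free medium wells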
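Cytotoxicity counter-line: IDH1KD HT-1080, 48 h, CellTiter-Glo. Curves classed by r2, magnitude and activity.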
HepG2 viability: HepG2 cytotoxicity, counter-screen for TGF-b inhibitors. HepG2 CAGA-GFP viability, ATP luminescence, 18 h. Potency, µM (series often up to 46.1 µM), for the others: top-dose activity change, negative = cytotoxicity, most hits filed as cytotoxic. 410,000 compounds, 0.76% hits. AID 588856
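HepG2 CAGA-GFP cells (1000/well, DMEM with 1% FBS) received compound, then TGF-beta at 500 pg/mL final, and were incubated 18 hours at 37 degrees C. Viability was read by CellTiter-Glo luminescence. Media-only wells were set as complete cell-killing and DMSO as no toxicity.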
TDP1 cell CPT: DT40-hTDP1 cell growth loss with CPT; 420,000 compounds, 12% hits; Potency, µM (series often up to 46.2 µM), for the others: top-dose activity change, negative = growth inhibition, hits mostly inhibitors; chicken DT40 Tdp1-/-;hTDP1 cells + 20 nM CPT, ATP luminescence, 48 h; further: on the % scale 0 is the no-effect control and ±100 the full control effect; nearly all actives have a fitted effect of over 55% in size
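Chicken DT40 Tdp1-/- cells complemented with human TDP1, 400 cells/well, exposed to compounds plus 20 nM camptothecin for at least 48 h at 37 C; viability read as ATP content by CellTiter-Glo luminescence.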
Active calls of the source: *; ? = inconclusive; . = no result shown. The call rests on the fitted dose curve; in most records, active means well fitted curve in the direction sought with a large enough effect; inconclusive means small, poorly fitted or top-dose-only effect, or another doubt; inactive means no such curve, though single readings can be large; an effect the other way counts as inactive or inconclusive. Potency means the concentration at half of the fitted maximal effect.

SMILES | TGFb inhibitor | DT40 TDP1 no CPT | HT1080-NT tox | HT1080 IDH1KD tx | HepG2 viability | TDP1 cell CPT
Cc1ccc(Cn2c(=N)c(C(=O)NCC3CCCO3)cc3c(=O)n4cccc(C)c4nc32)cc1 (centres undefined) | -5% | 9.2µM* | 0% | 1% | -17% | 7.3µM*
CC1=NN(C(N)=S)C(=O)C1N=Nc1ccccc1 (centres undefined) | -13% | ? | 8% | 3% | -2% | ?
CCOc1ccc(-n2nc3ccc(NC(=O)c4ccc(-c5cccc(Cl)c5)o4)cc3n2)cc1 | 12% | -13% | . | . | 12% | 0%
COCCCNC(=O)CSc1nc2cc3c(cc2c(=O)n1CCCCCC(=O)NCc1ccc(OC)cc1)OCO3 | 7% | -22% | . | . | 2% | -8%
O=c1oc2ccc(Cl)cc2cc1-c1ccccc1 | 6% | -12% | 21% | 20% | 1% | 2%
CCCN(CCC)S(=O)(=O)c1ccc2c(c1)N(CC(=O)NC(C)c1ccccc1)C(=O)CS2 (centres undefined) | -31% | 23µM* | . | . | -4% | ?
COc1ccc(CCN=C(N)Nc2nc(C)cc(C)n2)cc1 | -18% | 7.3µM* | -28% | -5% | -19% | 7.3µM*
CCS(=O)(=O)Nc1cc(-c2nc3cccnc3s2)ccc1C | -1% | 26µM* | -18% | -11% | -27% | ?
COc1ccc(NC(=S)Nc2cnc3ccccc3c2)c(OC)c1 | -1% | -9% | 16% | 4% | -3% | -3%
